# Assays:
# [1] = target: Sphingosine kinase 1 (Homo sapiens) (UniProt Q9NYA1); conditions: at 1 µM;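 also: mean SPHK1 inhibition value reported from the GSK PKIS kinase panel screen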
# [2] = target: T1, Sphingosine kinase 2 (Homo sapiens) (UniProt Q9NRA0); conditions: at 0.1 µM
# T1 sequence (whole entry): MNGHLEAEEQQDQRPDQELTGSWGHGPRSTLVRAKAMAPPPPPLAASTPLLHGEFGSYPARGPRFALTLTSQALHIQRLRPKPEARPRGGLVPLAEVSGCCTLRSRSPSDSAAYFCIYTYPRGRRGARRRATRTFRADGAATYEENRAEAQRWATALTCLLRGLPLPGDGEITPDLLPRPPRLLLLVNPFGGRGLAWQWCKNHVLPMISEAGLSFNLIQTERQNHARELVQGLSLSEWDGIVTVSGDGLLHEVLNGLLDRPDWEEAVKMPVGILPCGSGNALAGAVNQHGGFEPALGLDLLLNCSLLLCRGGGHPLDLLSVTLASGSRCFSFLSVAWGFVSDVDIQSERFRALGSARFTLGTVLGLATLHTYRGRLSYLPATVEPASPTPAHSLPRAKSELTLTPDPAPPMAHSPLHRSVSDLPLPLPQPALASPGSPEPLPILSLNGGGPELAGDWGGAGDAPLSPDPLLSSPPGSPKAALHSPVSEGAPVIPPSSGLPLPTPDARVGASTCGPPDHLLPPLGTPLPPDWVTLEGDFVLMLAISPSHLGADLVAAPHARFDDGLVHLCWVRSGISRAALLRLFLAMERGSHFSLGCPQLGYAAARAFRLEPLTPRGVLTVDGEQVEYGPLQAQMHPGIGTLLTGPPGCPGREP
# [3] = target: T1, Sphingosine kinase 2 (Homo sapiens); conditions: at 1 µM
# [4] = target: Casein kinase II subunit alpha (Homo sapiens) (UniProt P68400); conditions: at 0.1 µM
# Sequence of Casein kinase II subunit alpha (Homo sapiens) (P68400 whole entry, looked up): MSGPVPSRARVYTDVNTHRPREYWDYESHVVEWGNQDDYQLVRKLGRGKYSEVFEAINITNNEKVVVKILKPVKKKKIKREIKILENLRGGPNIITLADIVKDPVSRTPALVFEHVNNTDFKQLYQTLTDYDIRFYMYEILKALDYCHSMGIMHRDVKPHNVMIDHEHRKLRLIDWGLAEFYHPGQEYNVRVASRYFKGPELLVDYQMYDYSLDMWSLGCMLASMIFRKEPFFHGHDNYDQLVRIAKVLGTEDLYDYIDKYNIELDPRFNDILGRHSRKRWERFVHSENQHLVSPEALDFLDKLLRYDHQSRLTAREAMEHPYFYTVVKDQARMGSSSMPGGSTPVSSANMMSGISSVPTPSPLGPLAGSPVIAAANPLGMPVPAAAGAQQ
# [5] = target: Casein kinase II subunit alpha (Homo sapiens) (UniProt P68400); conditions: at 1 µM
# [6] = target: T2, Inhibitor of nuclear factor kappa-B kinase subunit alpha (Homo sapiens) (UniProt O15111); conditions: at 0.1 µM
# T2 sequence (whole entry): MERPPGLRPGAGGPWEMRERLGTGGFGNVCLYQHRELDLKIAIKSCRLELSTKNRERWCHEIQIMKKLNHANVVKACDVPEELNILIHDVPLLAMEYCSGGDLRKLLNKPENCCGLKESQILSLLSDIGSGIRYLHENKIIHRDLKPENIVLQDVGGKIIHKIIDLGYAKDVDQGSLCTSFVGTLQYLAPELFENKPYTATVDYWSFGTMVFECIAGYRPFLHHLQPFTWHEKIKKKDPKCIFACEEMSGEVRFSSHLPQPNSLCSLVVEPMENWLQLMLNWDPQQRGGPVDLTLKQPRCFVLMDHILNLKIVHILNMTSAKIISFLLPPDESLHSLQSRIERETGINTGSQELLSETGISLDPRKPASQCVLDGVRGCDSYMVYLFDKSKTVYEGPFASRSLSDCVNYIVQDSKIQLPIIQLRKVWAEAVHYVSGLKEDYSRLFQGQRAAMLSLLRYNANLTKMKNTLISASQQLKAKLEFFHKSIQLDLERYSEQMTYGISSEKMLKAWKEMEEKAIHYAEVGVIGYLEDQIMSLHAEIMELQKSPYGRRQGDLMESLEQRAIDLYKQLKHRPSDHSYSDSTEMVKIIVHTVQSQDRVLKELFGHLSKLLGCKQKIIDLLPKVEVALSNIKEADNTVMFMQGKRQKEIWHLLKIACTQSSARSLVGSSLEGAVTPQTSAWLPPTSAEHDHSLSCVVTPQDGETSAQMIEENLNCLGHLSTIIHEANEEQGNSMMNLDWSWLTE
# [7] = target: T2, Inhibitor of nuclear factor kappa-B kinase subunit alpha (Homo sapiens); conditions: at 1 µM
# [8] = target: T3, Inhibitor of nuclear factor kappa-B kinase subunit beta (Homo sapiens) (UniProt O14920); conditions: at 0.1 µM
# T3 sequence (whole entry): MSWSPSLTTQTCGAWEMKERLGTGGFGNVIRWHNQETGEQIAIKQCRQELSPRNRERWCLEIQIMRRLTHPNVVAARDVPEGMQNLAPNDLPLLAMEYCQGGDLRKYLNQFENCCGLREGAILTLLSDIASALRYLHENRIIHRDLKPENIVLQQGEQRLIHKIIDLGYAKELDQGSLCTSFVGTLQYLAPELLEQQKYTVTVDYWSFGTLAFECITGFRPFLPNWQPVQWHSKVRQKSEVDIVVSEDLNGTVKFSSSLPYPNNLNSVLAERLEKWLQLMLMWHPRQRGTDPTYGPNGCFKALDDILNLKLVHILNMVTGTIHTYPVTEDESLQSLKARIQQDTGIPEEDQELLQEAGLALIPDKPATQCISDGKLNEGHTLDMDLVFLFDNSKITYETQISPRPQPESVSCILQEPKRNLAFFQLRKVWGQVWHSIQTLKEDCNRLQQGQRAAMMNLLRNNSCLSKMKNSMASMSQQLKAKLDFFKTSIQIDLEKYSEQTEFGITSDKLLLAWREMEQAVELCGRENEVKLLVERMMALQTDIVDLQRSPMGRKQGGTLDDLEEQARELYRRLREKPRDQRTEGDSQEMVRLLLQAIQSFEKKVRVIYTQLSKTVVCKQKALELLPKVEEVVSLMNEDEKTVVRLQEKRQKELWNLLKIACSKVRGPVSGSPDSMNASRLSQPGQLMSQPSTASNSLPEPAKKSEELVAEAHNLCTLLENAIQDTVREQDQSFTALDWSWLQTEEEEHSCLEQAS
# [9] = target: T3, Inhibitor of nuclear factor kappa-B kinase subunit beta (Homo sapiens); conditions: at 1 µM
# [10] = target: T4, Inhibitor of nuclear factor kappa-B kinase subunit epsilon (Homo sapiens) (UniProt Q14164); conditions: at 0.1 µM
# T4 sequence (whole entry): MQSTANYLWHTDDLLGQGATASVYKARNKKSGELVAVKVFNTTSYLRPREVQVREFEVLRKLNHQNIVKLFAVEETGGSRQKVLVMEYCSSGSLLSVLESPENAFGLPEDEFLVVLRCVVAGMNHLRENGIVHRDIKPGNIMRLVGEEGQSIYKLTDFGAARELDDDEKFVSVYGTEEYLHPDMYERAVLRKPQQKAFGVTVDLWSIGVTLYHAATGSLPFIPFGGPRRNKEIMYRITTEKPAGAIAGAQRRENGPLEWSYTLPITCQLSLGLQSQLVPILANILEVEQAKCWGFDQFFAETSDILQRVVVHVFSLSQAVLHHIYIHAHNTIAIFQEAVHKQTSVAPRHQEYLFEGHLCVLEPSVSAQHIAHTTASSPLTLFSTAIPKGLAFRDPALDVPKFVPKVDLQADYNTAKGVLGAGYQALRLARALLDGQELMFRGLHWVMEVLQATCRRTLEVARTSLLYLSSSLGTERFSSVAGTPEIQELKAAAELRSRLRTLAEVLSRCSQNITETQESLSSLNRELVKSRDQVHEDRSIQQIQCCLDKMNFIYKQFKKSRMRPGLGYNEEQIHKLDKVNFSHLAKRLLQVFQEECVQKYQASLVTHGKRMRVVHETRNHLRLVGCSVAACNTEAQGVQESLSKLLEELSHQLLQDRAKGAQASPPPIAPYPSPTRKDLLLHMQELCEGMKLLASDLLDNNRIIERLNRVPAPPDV
# [11] = target: T4, Inhibitor of nuclear factor kappa-B kinase subunit epsilon (Homo sapiens); conditions: at 1 µM
# [12] = target: T5, Serine/threonine-protein kinase Nek1 (Homo sapiens) (UniProt Q96PY6); conditions: at 0.1 µM
# T5 sequence (whole entry): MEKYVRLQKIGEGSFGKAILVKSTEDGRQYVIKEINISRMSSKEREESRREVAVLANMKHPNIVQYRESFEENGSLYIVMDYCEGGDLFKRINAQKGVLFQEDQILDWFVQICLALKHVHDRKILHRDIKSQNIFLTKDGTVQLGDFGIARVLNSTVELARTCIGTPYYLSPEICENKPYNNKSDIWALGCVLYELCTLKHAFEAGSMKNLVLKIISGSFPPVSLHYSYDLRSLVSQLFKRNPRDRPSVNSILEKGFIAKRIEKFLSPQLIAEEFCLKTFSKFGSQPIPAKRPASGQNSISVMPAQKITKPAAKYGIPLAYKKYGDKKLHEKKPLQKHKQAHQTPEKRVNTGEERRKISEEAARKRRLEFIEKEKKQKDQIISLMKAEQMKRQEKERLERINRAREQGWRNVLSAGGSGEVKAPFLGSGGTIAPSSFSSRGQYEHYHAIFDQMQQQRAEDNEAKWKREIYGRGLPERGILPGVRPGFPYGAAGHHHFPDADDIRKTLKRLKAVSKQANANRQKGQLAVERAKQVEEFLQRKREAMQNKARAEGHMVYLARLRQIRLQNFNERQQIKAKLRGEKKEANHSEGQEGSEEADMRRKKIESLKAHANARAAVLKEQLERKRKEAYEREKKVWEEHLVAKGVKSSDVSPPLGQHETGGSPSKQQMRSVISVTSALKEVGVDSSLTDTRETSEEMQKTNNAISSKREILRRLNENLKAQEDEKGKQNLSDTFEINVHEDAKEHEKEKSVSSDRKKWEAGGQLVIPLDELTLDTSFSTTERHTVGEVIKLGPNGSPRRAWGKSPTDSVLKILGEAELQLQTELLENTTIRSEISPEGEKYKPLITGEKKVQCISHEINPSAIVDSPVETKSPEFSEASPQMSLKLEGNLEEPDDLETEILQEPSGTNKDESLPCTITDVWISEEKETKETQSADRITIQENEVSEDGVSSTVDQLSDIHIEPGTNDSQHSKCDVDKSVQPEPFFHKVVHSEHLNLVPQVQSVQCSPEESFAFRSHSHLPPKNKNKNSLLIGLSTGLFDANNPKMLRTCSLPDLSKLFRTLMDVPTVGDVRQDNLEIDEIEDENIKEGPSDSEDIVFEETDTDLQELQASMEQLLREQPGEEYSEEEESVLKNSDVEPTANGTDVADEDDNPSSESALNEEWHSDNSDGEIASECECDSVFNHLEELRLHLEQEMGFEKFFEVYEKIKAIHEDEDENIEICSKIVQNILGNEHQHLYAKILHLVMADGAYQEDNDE
# [13] = target: T5, Serine/threonine-protein kinase Nek1 (Homo sapiens); conditions: at 1 µM
# [14] = target: T6, Serine/threonine-protein kinase Nek2 (Homo sapiens) (UniProt P51955); conditions: at 0.1 µM
# T6 sequence (whole entry): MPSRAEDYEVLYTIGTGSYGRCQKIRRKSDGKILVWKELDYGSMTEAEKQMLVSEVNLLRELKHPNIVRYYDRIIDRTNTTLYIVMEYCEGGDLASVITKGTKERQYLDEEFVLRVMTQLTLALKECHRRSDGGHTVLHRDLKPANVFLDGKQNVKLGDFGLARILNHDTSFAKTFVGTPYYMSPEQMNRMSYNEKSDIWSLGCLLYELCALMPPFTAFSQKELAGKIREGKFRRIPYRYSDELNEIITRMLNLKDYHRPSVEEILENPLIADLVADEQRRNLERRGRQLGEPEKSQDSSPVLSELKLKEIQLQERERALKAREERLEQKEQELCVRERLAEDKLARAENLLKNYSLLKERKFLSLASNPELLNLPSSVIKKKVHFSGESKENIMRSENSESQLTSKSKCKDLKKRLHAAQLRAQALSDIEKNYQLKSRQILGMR
# [15] = target: T6, Serine/threonine-protein kinase Nek2 (Homo sapiens); conditions: at 1 µM
# [16] = target: Serine/threonine-protein kinase Nek6 (Homo sapiens) (UniProt Q9HC98); conditions: at 0.1 µM
# Sequence of Serine/threonine-protein kinase Nek6 (Homo sapiens) (Q9HC98 whole entry): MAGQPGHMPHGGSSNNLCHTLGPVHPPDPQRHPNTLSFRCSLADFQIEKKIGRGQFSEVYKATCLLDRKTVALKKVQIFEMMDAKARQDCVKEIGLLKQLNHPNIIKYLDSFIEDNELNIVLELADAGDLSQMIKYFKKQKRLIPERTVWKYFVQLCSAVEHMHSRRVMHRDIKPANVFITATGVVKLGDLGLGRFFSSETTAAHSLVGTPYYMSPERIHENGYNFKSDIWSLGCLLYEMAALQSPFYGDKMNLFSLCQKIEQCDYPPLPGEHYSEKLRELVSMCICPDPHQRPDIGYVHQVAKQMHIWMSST
# [17] = target: Serine/threonine-protein kinase Nek6 (Homo sapiens) (UniProt Q9HC98); conditions: at 1 µM
# [18] = target: Serine/threonine-protein kinase Nek7 (Homo sapiens) (UniProt Q8TDX7); conditions: at 0.1 µM
# Sequence of Serine/threonine-protein kinase Nek7 (Homo sapiens) (Q8TDX7 whole entry, looked up): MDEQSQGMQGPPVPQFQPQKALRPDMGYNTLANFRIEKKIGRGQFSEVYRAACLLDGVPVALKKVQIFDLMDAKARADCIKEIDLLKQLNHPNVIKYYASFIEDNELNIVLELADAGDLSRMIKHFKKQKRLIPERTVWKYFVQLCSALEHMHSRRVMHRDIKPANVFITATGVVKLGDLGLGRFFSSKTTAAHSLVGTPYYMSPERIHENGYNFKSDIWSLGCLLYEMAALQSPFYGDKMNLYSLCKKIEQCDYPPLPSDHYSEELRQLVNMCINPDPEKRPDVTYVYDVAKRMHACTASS
# [19] = target: Serine/threonine-protein kinase Nek7 (Homo sapiens) (UniProt Q8TDX7); conditions: at 1 µM
# [20] = target: T7, Serine/threonine-protein kinase Nek9 (Homo sapiens) (UniProt Q8TD19); conditions: at 0.1 µM;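 also: reported value is the mean percent inhibition of NEK9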
# T7 sequence (whole entry): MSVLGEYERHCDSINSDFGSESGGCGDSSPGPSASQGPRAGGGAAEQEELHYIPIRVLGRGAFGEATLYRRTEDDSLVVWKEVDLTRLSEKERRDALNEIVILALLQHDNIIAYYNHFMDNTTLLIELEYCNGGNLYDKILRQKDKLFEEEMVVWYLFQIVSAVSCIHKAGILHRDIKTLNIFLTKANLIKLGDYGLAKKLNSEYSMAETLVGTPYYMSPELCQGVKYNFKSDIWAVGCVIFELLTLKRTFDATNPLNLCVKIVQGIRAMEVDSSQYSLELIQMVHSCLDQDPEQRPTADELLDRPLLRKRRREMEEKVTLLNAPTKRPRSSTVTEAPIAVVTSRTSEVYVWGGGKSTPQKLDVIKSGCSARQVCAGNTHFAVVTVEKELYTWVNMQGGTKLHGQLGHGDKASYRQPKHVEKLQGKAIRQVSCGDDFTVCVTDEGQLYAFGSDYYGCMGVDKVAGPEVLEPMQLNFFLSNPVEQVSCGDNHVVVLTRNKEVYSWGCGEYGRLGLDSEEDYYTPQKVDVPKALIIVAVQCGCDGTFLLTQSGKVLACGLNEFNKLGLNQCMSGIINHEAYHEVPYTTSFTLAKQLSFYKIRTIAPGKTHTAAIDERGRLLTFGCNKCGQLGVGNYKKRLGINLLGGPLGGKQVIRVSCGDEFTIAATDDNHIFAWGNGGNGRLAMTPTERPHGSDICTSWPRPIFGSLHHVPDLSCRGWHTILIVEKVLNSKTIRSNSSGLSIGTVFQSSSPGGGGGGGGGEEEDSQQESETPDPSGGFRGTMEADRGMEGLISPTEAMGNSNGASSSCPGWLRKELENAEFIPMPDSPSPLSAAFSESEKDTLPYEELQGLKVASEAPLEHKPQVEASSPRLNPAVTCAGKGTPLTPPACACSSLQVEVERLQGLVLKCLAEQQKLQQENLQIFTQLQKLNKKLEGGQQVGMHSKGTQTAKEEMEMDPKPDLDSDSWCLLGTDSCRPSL
# Sequence of Sphingosine kinase 1 (Homo sapiens) (Q9NYA1 whole entry): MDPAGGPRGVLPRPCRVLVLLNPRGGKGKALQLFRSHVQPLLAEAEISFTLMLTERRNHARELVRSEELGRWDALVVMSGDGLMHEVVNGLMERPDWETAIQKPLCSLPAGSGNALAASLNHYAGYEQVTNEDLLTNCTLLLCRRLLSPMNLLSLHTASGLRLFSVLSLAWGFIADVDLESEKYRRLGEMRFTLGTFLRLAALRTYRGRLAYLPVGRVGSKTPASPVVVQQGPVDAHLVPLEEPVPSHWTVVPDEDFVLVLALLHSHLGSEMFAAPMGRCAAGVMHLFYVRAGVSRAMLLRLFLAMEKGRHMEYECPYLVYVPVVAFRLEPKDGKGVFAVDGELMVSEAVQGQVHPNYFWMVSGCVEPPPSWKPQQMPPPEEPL
compound,measurement,setting,value
CCS(=O)(=O)c1ccc(OC)c(Nc2ncc(-c3cccc(C(C)=O)c3)o2)c1,inhibition,[1],-2.18%
same,inhibition,[2],0.25%
same,inhibition,[3],0.73%
same,inhibition,[4],6.61%
same,inhibition,[5],21.6%
same,inhibition,[6],-1.71%
same,inhibition,[7],-1.11%
same,inhibition,[8],5.35%
same,inhibition,[9],5.04%
same,inhibition,[10],6.89%
same,inhibition,[11],5.1%
same,inhibition,[12],1.59%
same,inhibition,[13],4.9%
same,inhibition,[14],3.34%
same,inhibition,[15],2.2%
same,inhibition,[16],3.06%
same,inhibition,[17],3.18%
same,inhibition,[18],2.79%
same,inhibition,[19],3.24%
same,inhibition,[20],5.45%
